# Screening results: PubChem BioAssay, Broad Institute
# aSyn UTR act: Activators working through SNCA 5'UTR binding (MLPCN); activity score, % (tested at 7.5 µM), hits read low; alpha-synuclein 5'UTR reporter, activators screen; AID 1814; hit rate 7.1% among 300,000; in the data active = activity score below about -60%
# * = called active by the depositor; ! = not confirmed by another sample. Only a sample is shown.
SMILES,aSyn UTR act
COc1ccc(C(=O)N=c2sc3c(C)ccc(OC)c3n2C)cc1OC,-295*
COc1ccccc1C1C=C(c2ccc(C)cc2)Nc2nnnn21 (stereo not drawn),-128*
Cc1cccc(NC(=O)c2ccc(N3CCOCC3)c([N+](=O)[O-])c2)n1,-115*
COC(=O)c1sccc1NC(=O)COc1ccc(C)cc1,-144*
Cc1cccc(-c2nc3ccccc3c(=O)[nH]2)c1,-111*
CC1(C)CC(NC(=O)c2cc(COc3cccc(C(F)(F)F)c3)on2)CCO1 (stereo not drawn),-93*
CSc1nc(-c2ccc(N(C)C)cc2)c(C#N)c(=O)n1C,-72*
CN(C)CCCN(C(=O)c1ccc2c(c1)OCCO2)c1nc2cc3c(cc2s1)OCO3,-92*
O=C1CSC2=NCN(c3ccc4c(c3)OCO4)CN12,-147*
COc1ccccc1OCc1cc(C(=O)N(C)CCC2CCCCO2)no1 (stereo not drawn),-96*
COc1ccc(C(=O)Nc2ccc(S(=O)(=O)N(C)c3ccccc3)cc2)cc1,-74*
CN(C)c1nc(N)nc(CSc2nc3cc(Cl)ccc3o2)n1,-126*
COc1cccc(C(=O)Nc2nnc(-c3ccccc3)s2)c1OC,-113*
COc1cc(/C=C/[N+](=O)[O-])ccc1OC(=O)/C=C/c1ccc(F)cc1,-72*
Cn1c(-c2ccc(CN3CCCCC3)o2)nc2ccccc21,-89*
CS(=O)(=O)c1ccc2sc(NC(=O)c3cc4ccccc4o3)nc2c1,-96*
Cc1cccnc1Nc1nc(-c2ccc(O)c(O)c2)cs1,-232*
CCCCc1nc2cc(C(=O)N3CCCCC3C(=O)OC)ccc2o1 (stereo not drawn),-98*
CCCC(=O)NC(c1cccs1)c1cc(Cl)c2cccnc2c1O (stereo not drawn),99
Cc1c(NC(=O)c2ccc(-c3ccccc3)cc2)cccc1C(=O)O,-85*
N#Cc1cccc(-c2nnc(SCc3ccccc3C#N)o2)c1,-65*
c1ccc(-c2noc(-c3ccncc3)n2)nc1,-62*
CNC(=S)N/N=C/c1ccc2c(c1)OCCO2,-73*
CCC(C)N(CC(=O)Nc1cccc(C)c1C)C(=O)CCl (stereo not drawn),-88*
COc1ccc(Cn2c(-c3ccc(Br)cc3)c[n+]3ccccc23)cc1,-143*
SMILES,aSyn UTR act
CCOC(=O)c1[nH]cnc1N=Nc1c(O)ccc2ccccc12,91
CC(=O)c1cnc(Nc2ccc(C)cc2)s1,-122*
CC(=O)NCCN=C(C)c1sc2ccccc2c1O,-71*
Cc1ccc(S(=O)(=O)N/N=c2\oc3ccccc3cc2C(=O)Nc2cccc(C)c2)cc1,-85*
Cc1c2cnn(CC(=O)NC3CCCC3)c(=O)c2c(C)n1Cc1ccccc1,-100*
Cc1nn(-c2ccccc2)c(Cl)c1/C=N/NC(=O)c1ccccc1F,-89*
Cc1ccc2oc(=O)n(CCCOc3ccccc3)c2c1,-69*
S=c1[nH]c(-c2ccccc2)cn1/N=C/c1ccc(Br)cc1,-81*
Oc1[nH]c2ccccc2c1C=Nc1ccc2c(c1)OCO2,-285*
Clc1ccc(-c2nc(NCCN3CCOCC3)c3ccccc3n2)cc1,-90*
Cc1cc(=O)[nH]c(N/N=C/c2ccccc2Cl)n1,-76*
Cc1ccc(NCC(=O)N=Nc2c(O)[nH]c3ccc([N+](=O)[O-])cc23)cc1,-172*
O=C(Nc1ccc(-c2noc(CCc3ccccc3)n2)cc1)c1ccco1,-115*
Cc1ccc(NC(=O)c2cc3nc(C)cc(C)n3n2)cc1,-82*
O=C(Nc1ccccc1O)c1ccc(Cl)cc1,-255*
N#Cc1cnc(SCCc2ccccc2)nc1N,-71*
CC(Oc1ccc(Cl)cc1Cl)c1nc(-c2ccc(NC(=O)c3cccnc3)cc2)no1 (stereo not drawn),92
CC(C)(C)n1ncc2c(=O)n(CC(=O)c3ccc(Cl)cc3)cnc21,-197*
CCCOc1ccc(CSc2nc3ccccc3[nH]2)cc1,-127*
COC(=O)C1(Cc2cc(-c3ccccc3)no2)CCN(C(=O)OC(C)(C)C)CC1,-82*
COc1cccc(/C=N/Nc2ncnc(Cl)c2N)c1O,89
N/C(=N\OC(=O)COc1ccc(Br)cc1Cl)c1cccnc1,-155*
O=c1c2ccccc2nnn1CSc1nnc(-c2ccco2)o1,-131*
O=C(CC(SCCO)c1ccc2c(c1)OCO2)c1cccs1 (stereo not drawn),-193*
COc1ccc(N(/N=C2\Sc3ccccc3C2=O)C(C)=O)cc1,-143*
SMILES,aSyn UTR act
O=C(N/N=C/c1cccc(Cl)c1)c1c(O)c2c([nH]c1=O)CCCC2,-100*
c1ccc(-n2ncc3c(N4CCCCC4)ncnc32)cc1,94
CC(C)NC(=O)CCc1nnc(Cc2cccc(C(F)(F)F)c2)o1,-95*
O=c1c(-c2ccc3c(c2)OCCO3)coc2cc(OC3OC(CO)C(O)C(O)C3O)ccc12 (stereo not drawn),-86*
CC(C)C1N=C(c2ccc3c(c2)OCO3)CC(c2ccccc2O)N1 (stereo not drawn),-300*
COc1ccccc1C(=O)Oc1ccccc1C(=O)Nc1ccccc1,-163*
COc1ccc(NC(=O)N2CCCCCC2)cc1,-77*
O=C1NC(=O)/C(=C\c2ccc(Oc3cnccn3)cc2)S1,-191*
NC(N)=Nc1nc(C2COc3ccccc3O2)cs1 (stereo not drawn),-64*
Cc1ccc(-c2csc(N3C(=N)SCC3=O)n2)cc1,-162*
COc1ccc(NC(=O)CN2CCCCC2)c([N+](=O)[O-])c1,-98*
O=C(Nc1cccnc1)c1noc2c1CCCC2,-115*
O=C(COc1ccccc1Cl)N1CCc2ccccc21,-135*
COc1ccc(-n2ncc3c(NCC4CCCO4)ncnc32)cc1 (stereo not drawn),-140*
O=C(c1ccco1)N1N=C(c2ccc3nccnc3c2)CC1c1ccccc1 (stereo not drawn),-67*
Cc1cc(O)c(C2=Nc3ccccc3SC(c3ccc(Cl)cc3)C2)c(=O)o1 (stereo not drawn),-261*
O=C(CSc1nnc2sc3ccccc3n12)c1ccco1,-118*
CC(=O)c1ccc(NC(=S)NC(=O)/C=C/c2ccco2)cc1,-101*
CSC1CCCCC1(O)CSc1nc2c(cc1C#N)CCCC2 (stereo not drawn),56
COCCNC(=O)C(c1ccncc1)N(Cc1ccccc1)C(=O)Cn1nnc2ccccc21 (stereo not drawn),-82*
Cc1cccn2c(=O)c3cc(C(=O)NCC4CCCO4)c(=N)n(CCc4ccccc4)c3nc12 (stereo not drawn),-101*
O=C(Nc1nc(=O)c2ccccc2s1)c1ccc(Cl)cc1,-140*
COc1cc(CNc2ncn[nH]2)ccc1OCc1cccc(C)c1,-95*
COc1ccc(-c2ccc3oc(-c4ccsc4)cc3c2)cc1,-140*
O=c1c2ccccc2ncn1-c1ccc(Cl)cc1,-103*!
SMILES,aSyn UTR act
O=C(NCC(=O)N1CCCCC1)c1ccc(Cl)cc1Cl,-117*
Cc1[nH]n(-c2ccccc2)c(=O)c1N=Nc1cccc([N+](=O)[O-])c1,-71*
CCCCNC(=O)c1cc2ccccc2s1,-108*
CN(C)C(=O)c1ccc(-c2cc(C(F)(F)F)nn2C)s1,-152*
O=C(Nc1nc2c(F)cccc2s1)c1ccc([N+](=O)[O-])o1,-95*
CC(=O)Nc1ccc(N=Nc2ccc(O)cc2)cc1,-87*
Fc1cccc(Cn2ccc(-c3ccc4c(c3)OCO4)n2)c1,-97*
O=C1c2ccccc2C(=O)N1CCN1CCc2ccccc21,-97*
COc1ccc(Oc2ccc(-c3ccn[nH]3)cc2)cc1,-76*
O=C(Nc1ccc(F)cc1F)c1cc2n(n1)C(C(F)(F)F)C1CCCCC1N2 (stereo not drawn),-69*
